Experimental data reported in PubChem BioAssay.
The list shows a part of the results. Calls of active or inactive are those of the source.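 The calls were made as follows, unless noted: active = signal rise of 40% or more at 20 µM, treated as a fluorescence artifact; inactive = the rest.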

Key:
[1] = apoptosome-driven caspase-3 activation blockers – biochemical, fluorescence, DEVD-Rh110, 20 µM, confirmation (AID 504614;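 active = mean inhibition of at least 40% at 20 µM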;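 also: plate controls were DMSO wells for no effect and DEVD-CHO caspase inhibitor control wells for full effect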); details: reconstituted apoptosome, caspase-3 DEVD-Rh110 fluorescence; at 20 µM; stronger effect = higher value
[2] = detection-step artefacts after completed caspase reaction – biochemical, fluorescence, Rh110, 20 µM, artefact control for Apaf-1 inhibitor project, confirmation (AID 504615); details: quenched caspase reaction, at 20 µM, stronger effect = higher value
[3] = fluorescence interference of Apaf-1 inhibitor hits, dose response, artefact control for Apaf-1 inhibitor project (AID 588538; call rule not given here); details: fluorescence interference counterscreen, Apaf-1 assay format
[4] = Brca1-Bard1 BiLC signal decrease – luminescence, single concentration, counter-screen for Mdm2/MdmX interaction inhibitor project, confirmation (AID 504668; call rule not given here); details: Brca1/Bard1 bimolecular luciferase complementation counterscreen, at 8 µM, stronger effect = higher value
[5] = HIF-2a driven luciferase blockers, single dose – luminescence, 786-0 RCC cells, confirmation (AID 651580;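 active = mean inhibition across four replicates of at least 40 percent at the single tested concentration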); details: HIF-2a luciferase reporter luminescence, overnight, at 18.8 µM, stronger effect = higher value
[6] = HIF-1a luciferase reporter signal reduction – MiaPaCa-2 cells, single concentration, counter-screen for HIF-2a inhibitor project, confirmation (AID 651589;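 active = mean inhibition of the reporter signal across four replicates at the single tested dose of 50% or more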); details: MiaPaCa-2 HIF-1a luciferase reporter, desferoxamine, overnight; at 18.8 µM; stronger effect = higher value
[7] = inhibition of PEG-3 promoter luciferase signal – cell-based, HeLa, luciferase reporter, single concentration, confirmation (AID 602417;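 active = at 20 µM dose, 40% or more inhibition averaged across four replicates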); details: HeLa PEG-Prom luciferase reporter, luminescence, overnight; at 20 µM; stronger effect = higher value
PEG-3 [8] = target: PEG-3 (UniProt Q6IN02); assay: inhibition of PEG-3 promoter-driven reporter – cell-based, HeLa, luciferase, CREF/GAPDH counter-screen panel, dose response (AID 624167); details: CREF/GAPDH counter-screens; HeLa PEG-Prom luciferase reporter, overnight, run 1, dose range 1, at 100 µM (top of the series) unless noted
Sequence of PEG-3 (Q6IN02 whole entry, looked up): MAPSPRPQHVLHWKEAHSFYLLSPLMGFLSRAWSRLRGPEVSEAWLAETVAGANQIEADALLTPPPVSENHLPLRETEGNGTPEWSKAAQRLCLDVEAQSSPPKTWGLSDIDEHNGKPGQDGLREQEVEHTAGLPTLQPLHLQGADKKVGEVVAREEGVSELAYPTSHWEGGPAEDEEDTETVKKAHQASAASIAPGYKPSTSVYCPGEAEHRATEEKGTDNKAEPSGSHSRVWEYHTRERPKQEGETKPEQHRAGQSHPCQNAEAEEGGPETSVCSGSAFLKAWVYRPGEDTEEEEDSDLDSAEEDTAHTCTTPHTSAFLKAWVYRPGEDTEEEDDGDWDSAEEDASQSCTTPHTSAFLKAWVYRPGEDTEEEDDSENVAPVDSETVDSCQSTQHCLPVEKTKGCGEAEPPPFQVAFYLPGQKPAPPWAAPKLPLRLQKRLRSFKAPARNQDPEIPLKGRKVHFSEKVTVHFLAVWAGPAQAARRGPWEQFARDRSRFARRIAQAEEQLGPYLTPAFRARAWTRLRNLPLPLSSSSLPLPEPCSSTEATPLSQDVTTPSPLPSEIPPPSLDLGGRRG

PEG-3 [9] = target: PEG-3 (UniProt Q6IN02); assay: as above; details: CREF/GAPDH counter-screens; HeLa PEG-Prom luciferase reporter, overnight, run 2, dose range 1, at 100 µM (top of the series) unless noted

Structure (SMILES): NC(N)=NCCCc1cn(CC(=O)N2CCNCC2)nn1
- inhibition [1]: 9.2% (inactive)
- activation (fluorescence interference) [2]: -2.11% (inactive)

Structure (SMILES): C#CCOCCOCCOCCNc1nc(N2CCN(C(=O)C([C@@H](C)O)n3cc([C@@H](N)CCCCN)nn3)CC2)nc(N2CCN(C(=O)[C@H](CCCCN)n3cc(CN)nn3)CC2)n1 (stereo partly drawn)
- inhibition [1]: 1.31% (inactive)
- activation (fluorescence interference) [2]: -7.33% (inactive)

Structure (SMILES): CN1CCN(c2ccccc2NC(=O)COc2ccc(C3CCCCC3)cc2)CC1
- inhibition [1]: 7.86% (inactive)
- activation (fluorescence interference) [2]: 2.41% (inactive)

Structure (SMILES): Cc1cc(N2CCCC2)ccc1NC(=O)COc1ccc(Cl)cc1
- inhibition [1]: 28.9% (inactive)
- activation (fluorescence interference) [2]: 1.52% (inactive)

Structure (SMILES): O=C1Nc2ccc([N+](=O)[O-])cc2C1=Nc1cccc(CO)c1
- inhibition [1]: 39.8% (inactive)
- activation (fluorescence interference) [2]: -4.07% (inactive)

Structure (SMILES): CCN(CC)CCOc1ccc2c(c1)C(=NNC(=O)c1ccccn1)c1cc(OCCN(CC)CC)ccc1-2
- inhibition [1]: 56.1% (active)
- activation (fluorescence interference) [2]: 15.8% (inactive)

Structure (SMILES): C(=N/Nc1cc(N2CCOCC2)nc(N2CCOCC2)n1)/c1ccccc1
- inhibition [1]: 27.8% (inactive)
- activation (fluorescence interference) [2]: 2.85% (inactive)

Structure (SMILES): COc1ccccc1C1C(C#N)=C(N)Oc2c1c(-c1ccccc1)nn2-c1ccccc1 (stereo not drawn)
- inhibition [1]: 19.9% (inactive)
- activation (fluorescence interference) [2]: 5.51% (inactive)

Structure (SMILES): O=C(CCCN1CCc2[nH]c3ccc(F)cc3c2C1)c1ccc(F)cc1
- inhibition [1]: 65.3% (active)
- activation (fluorescence interference) [2]: 4.85% (inactive)
- IC50 [3]: > 100 µM (inactive)

Structure (SMILES): CCc1ccc(CNC(=O)C2CCN(c3nnc(C)c4c(C)n(-c5ccc(C)cc5)nc34)CC2)cc1
- inhibition [1]: 13.2% (inactive)
- activation (fluorescence interference) [2]: 0.21% (inactive)
- inhibition [4]: 23.7% (active)
- inhibition [5]: -2.57% (inactive)
- inhibition [6]: 20.1% (inactive)

Structure (SMILES): CCCCCCc1cc2cc(-c3nnc(-c4ccccc4)o3)c(=O)oc2cc1O
- inhibition [1]: 76% (active)
- activation (fluorescence interference) [2]: 7.27% (inactive)
- IC50 [3]: > 100 µM (inactive)

Structure (SMILES): COc1cccc(-c2sc3ccc(OC)cc3c2-c2ccc(OCCN3CCCCC3)cc2)c1
- inhibition [1]: 4.75% (inactive)
- activation (fluorescence interference) [2]: 11.8% (inactive)
- inhibition [4]: 32.7% (active)

Structure (SMILES): COc1ccc(C(CNC(=O)c2ccc(S(=O)(=O)Nc3ccccc3F)cc2)N(C)C)cc1 (stereo not drawn)
- inhibition [1]: 43.8% (active)
- activation (fluorescence interference) [2]: -0.45% (inactive)
- IC50 [3]: > 100 µM (inactive)

Structure (SMILES): c1ccc(C[C@H]2CNCCN2CCC23CC4CC(CC(C4)C2)C3)cc1
- inhibition [1]: 1.61% (inactive)
- activation (fluorescence interference) [2]: -3.75% (inactive)

Structure (SMILES): NC[C@H](Cc1ccccc1)NCCc1cc(C(F)(F)F)cc(C(F)(F)F)c1
- inhibition [1]: 17.2% (inactive)
- activation (fluorescence interference) [2]: 11.5% (inactive)

Structure (SMILES): c1ccc(CSc2nnc(-c3ccco3)c(-c3ccco3)n2)cc1
- inhibition [1]: 29.4% (inactive)
- activation (fluorescence interference) [2]: 6.26% (inactive)

Structure (SMILES): CCCCNC(=O)C(C)N(CCN(C)C)C(=O)CCCCCN1C(=O)NC(c2ccc(Cl)cc2)C(C(=O)OCc2ccccc2)=C1C (stereo not drawn)
- inhibition [1]: 22.9% (inactive)
- activation (fluorescence interference) [2]: -179% (inactive)
- inhibition [4]: 27.8% (active)
- inhibition [7]: 99.7% (active)
- inhibition (PEG-3 [8]): 102%
- inhibition (PEG-3 [9]): 101%

Structure (SMILES): O=C(O)c1cc(Cl)c(Cl)cc1C(=O)Nc1cccc2ncccc12
- inhibition [1]: 1.69% (inactive)
- activation (fluorescence interference) [2]: -4.02% (inactive)

Structure (SMILES): Cc1cc(C)n(-c2nc(SCC(=O)N3CCCC3)c3c4c(sc3n2)CCCC4)n1
- inhibition [1]: 26.4% (inactive)
- activation (fluorescence interference) [2]: 8.64% (inactive)

Structure (SMILES): CC(=O)Nc1ccc(Nc2cc(C)nc(Nc3ccc(NC(C)=O)cc3)n2)cc1
- inhibition [1]: 10.4% (inactive)
- activation (fluorescence interference) [2]: 4.46% (inactive)

Structure (SMILES): CCOC(=O)N1CCC(NC(=O)C(C)n2c3ccccc3c3cnn(C)c(=O)c32)CC1 (stereo not drawn)
- inhibition [1]: 14% (inactive)
- activation (fluorescence interference) [2]: 17.6% (inactive)

Structure (SMILES): O=c1cc(N2CCCCC2)c(-c2ccccc2)nn1Cc1cccc(F)c1
- inhibition [1]: 18.3% (inactive)
- activation (fluorescence interference) [2]: 9.4% (inactive)

Structure (SMILES): CCCC[C@@H]1CN=C(N)N1CCc1cc(C(F)(F)F)cc(C(F)(F)F)c1
- inhibition [1]: 11.5% (inactive)
- activation (fluorescence interference) [2]: 3.05% (inactive)

Structure (SMILES): CCOC(=O)C1CCN(C(=O)c2cccc(S(=O)(=O)N(CC)c3ccccc3)c2)CC1
- inhibition [1]: 27.8% (inactive)
- activation (fluorescence interference) [2]: 5.38% (inactive)

Structure (SMILES): C[C@@H](CN1CCC[C@H]1CN1C(N)=NC[C@@H]1Cc1ccccc1)N1C[C@@H](Cc2ccccc2)N(CCCC2CCCC2)C1=N
- inhibition [1]: 11.8% (inactive)
- activation (fluorescence interference) [2]: 7.13% (inactive)

Structure (SMILES): C=CCC[C@H](Cc1ccc(F)cc1)C(=O)OC[C@@H](NC(=O)[C@@H](CC=C)CC(=O)N[C@H](CO)Cc1ccccc1)C(C)(C)C
- inhibition [1]: 14.6% (inactive)
- activation (fluorescence interference) [2]: 3.46% (inactive)

Structure (SMILES): Cc1ccc2c(c1)C1CN(C)CCC1N2S(=O)(=O)c1ccc(Oc2ccc([N+](=O)[O-])cc2)cc1 (stereo not drawn)
- inhibition [1]: 20.2% (inactive)
- activation (fluorescence interference) [2]: 1.73% (inactive)

Structure (SMILES): CC(C)CC[n+]1ccn(C2=C([O-])c3ccccc3C(=O)/C2=N\S(=O)(=O)c2ccccc2)c1
- inhibition [1]: 62.6% (active)
- activation (fluorescence interference) [2]: 5.73% (inactive)
- IC50 [3]: > 100 µM (inactive)

Structure (SMILES): CCC(C)(C)c1ccc(OCC(=O)N(C)C)c(C(C)(C)CC)c1
- inhibition [1]: 17.9% (inactive)
- activation (fluorescence interference) [2]: 8.45% (inactive)

Structure (SMILES): CCN1C(=NCc2ccc(OC)cc2)N[C@@H](CCc2ccccc2)[C@H](C(=O)NCc2ccc(OC)cc2)[C@H]1C
- inhibition [1]: 4.13% (inactive)
- activation (fluorescence interference) [2]: 7.82% (inactive)

Structure (SMILES): CCCCCCCCCCOC(=O)Cn1c(COc2cccc(OC)c2)[n+](C)c2ccccc21
- inhibition [1]: 74.8% (active)
- activation (fluorescence interference) [2]: 23% (inactive)
- inhibition [4]: 31.2% (active)
- IC50 [3]: > 100 µM (inactive)

Structure (SMILES): C=CCn1c(N)c(C(=O)OCC(C)C)c2nc3ccccc3nc21
- inhibition [1]: 19.4% (inactive)
- activation (fluorescence interference) [2]: 12% (inactive)
